Source: ChEMBL document CHEMBL1157539, “Thousands of chemical starting points for antimalarial lead identification” (Nature, 2010)

How the values were obtained:
Assay type in all cases: functional
Plasmodium falciparum [1] = experiment: GSK_TCMDC: Inhibition of Plasmodium falciparum 3D7 in whole red blood cells, using parasite LDH activity as an index of growth. Test compounds present at 2uM
Plasmodium falciparum [2] = experiment: GSK_TCMDC: Inhibition of Plasmodium falciparum Dd2 in whole red blood cells, using parasite LDH activity as an index of growth. Test compounds present at 2uM
HepG2 = experiment: GSK_TCMDC: Percent inhibition of human HepG2 cell line. Test compounds present at 10uM.

Structure (SMILES)	Inhibition (Plasmodium falciparum [1])	Inhibition (Plasmodium falciparum [2])	Inhibition (HepG2)
COc1ccc2ncc(F)c(CCN3CCC(CNCc4cccc5c4OCO5)CC3)c2n1.Cl	93%	37%	39%
Cl.FC(F)(F)c1ccc2c(NCCc3ccccc3)ccnc2c1	87%	9%	14%
CCc1cccc(NC(=O)c2ccc(CN3CCCN(CC4CCCCC4)CC3)cc2)c1.O=C(O)C(F)(F)F	84%	36%	44%
COc1ccc(NC(=O)/C=C/c2ccccc2Cl)cc1OCCN1CCC(c2nc3ccccc3[nH]2)CC1.Cl	92%	16%	35%
Nc1ncc(-c2ccc3nccc(-c4ccncc4)c3c2)cc1S(=O)(=O)N1CCCCC1	100%	100%	25%
C=CCOC(=O)N1CCC(CNCc2ccc(-c3ccc(-c4nc5cc(C(F)(F)F)ccc5[nH]4)cc3)cc2)C1.O=C(O)C(F)(F)F (stereo unspecified)	100%	98%	44%
COc1cc2nc(NCc3cccc(CNC(=O)c4ccc(-c5ccc(C(C)=O)cc5)cc4)c3)nc(N)c2cc1OC.O=C(O)C(F)(F)F	100%	72%	32%
Cl.O=c1cc(NCCCNCc2sc(Br)nc2Br)[nH]c2ccccc12	92%	44%	1%
COc1cccc2cc(C(=O)N[C@@H](CC(C)C)C(=O)N[C@H](C=NNC(=O)OC(C)(C)C)Cc3ccccc3)oc12	99%	88%	11%
FC(F)(F)c1ccc2[nH]c(-c3ccc(-c4cccc(CN5CCCCC5)c4)cc3)nc2c1.O=C(O)C(F)(F)F	100%	99%	22%
COc1ccc2nccc([C@@H](O)CN3CCC(NC(=O)c4ccc(OC)c(N)c4)CC3)c2c1.CS(=O)(=O)O	93%	0%	9%
Cl.N=c1n(CCN2CCCC2)c2ccccc2n1CC(O)c1ccc(Cl)c(Cl)c1 (stereo unspecified)	100%	6%	36%
Cc1ccc2c(c1)C1(CC(=O)N(CCc3scnc3C)C1=O)C(=O)N2Cc1ccccc1 (stereo unspecified)	83%	73%	0%
Cc1ccc(Nc2nccc(NCC(O)c3ccc(C(F)(F)F)cc3)n2)cc1 (stereo unspecified)	100%	100%	53%
CC(=O)Nc1ccc(CN2CCCN(c3cc(NC(=O)c4cccc(C)c4)ccn3)CC2)cc1.O=C(O)C(F)(F)F	92%	10%	0%
CC(C)NCC(=O)Nc1cccc(C(=O)Nc2cccc(C(F)(F)F)c2)c1	97%	89%	6%
COc1ccc(C(=O)Nc2ccc3oc(-c4ccc(C(F)(F)F)cc4)cc3c2)cc1CCCN(C)C	98%	27%	98%
CCc1ccc2c(c1O)CCN(C)C2Cc1ccccc1Cl.Cl (stereo unspecified)	99%	99%	13%
Cl.ON=C1c2cc(OCCN3CCCCC3)c(Cl)cc2-c2cc(Cl)c(OCCN3CCCCC3)cc21	97%	98%	99%
CC(C)COc1ccc(Cl)cc1Cc1nc(-c2nc3ccc(CN4CCN(C)CC4)cc3[nH]2)co1.Cl	100%	57%	5%
CCOc1ccc(OCC(=O)Nc2nc(-c3ccc(OC)cc3)c(C)s2)cc1	99%	98%	0%

Structure (SMILES)	Inhibition (Plasmodium falciparum [1])	Inhibition (Plasmodium falciparum [2])	Inhibition (HepG2)
Cc1cc(N)c2cc(NC(=O)c3cc(C(F)(F)F)cc(C(F)(F)F)c3)ccc2n1.Cl	100%	99%	100%
Cc1nc(N)nc(N)c1OCCCOc1ccccc1Br.Cl	94%	96%	57%
COCCNC(=O)C1CCN(C(c2ccc(Cl)cc2)c2ccc(Cl)cc2)CC1	86%	73%	3%
CCN(CC)c1ccc(C=CC(=O)NCCN2CCC(N(C)C3CCCCC3C)CC2)cc1 (stereo unspecified)	88%	18%	29%
O=C(Nc1ccnc(N2CCCN(Cc3cccc(O)c3)CC2)c1)c1ccc(F)cc1.O=C(O)C(F)(F)F	90%	3%	12%
CN1CCc2ccc(NC(=O)Nc3cccc(C(=O)c4ccccc4)c3)cc2C1	83%	16%	11%
CCCNCc1ccc(-c2ccc(CN(CCOC)C(=O)Cc3cccnc3)cc2)nc1.O=C(O)C(F)(F)F	92%	13%	10%
CN(CC(=O)Nc1cc(C(F)(F)F)ccc1-n1cncn1)Cc1ccc2ccccc2c1	98%	99%	18%
Cc1ccc2nc(-c3ccc(C(=O)NCc4ccc(Cl)c(Cl)c4)cc3)[nH]c2c1C	96%	26%	19%
CS(=O)(=O)c1ccc(CCNCc2ccc(-c3ccc(CN(C(=O)c4ccc(Cl)nc4)C4CCN(Cc5ccccc5)CC4)cc3)nc2)cc1.O=C(O)C(F)(F)F	93%	70%	24%
Cl.O=[N+]([O-])c1ccc(C(O)CNCCc2ccccc2)cc1OCc1ccccc1 (stereo unspecified)	94%	67%	0%
COc1ccc(C=NNc2nc(O)cc(-c3ccccc3)n2)cc1OC	92%	93%	22%
Cc1cc(N(C)C)nc(Nc2ccc(NC(=O)c3ccccc3Cl)cc2)n1	88%	31%	3%
CCCCCc1cc(O)c2c(c1)OC(C)(C)C=C2C1=CCN(Cc2ccsc2)CC1	98%	48%	20%
CCc1ccc(NC(=O)c2ccc(CN3CCCN(CC4CCCCC4)CC3)cc2)cc1.O=C(O)C(F)(F)F	96%	48%	48%
O=C(Nc1ccc(C(=O)OCC2CCCCC2)cc1)N[C@@H](Cc1ccc(O)cc1)C(=O)NC1CCN(Cc2ccc(O)cc2)C1.O=C(O)C(F)(F)F (stereo partly specified)	91%	0%	6%
COc1ccc(S(=O)(=O)N2CCC3(CC2)OCC(=O)NC3c2ccc(Cl)c(Cl)c2)cc1 (stereo unspecified)	91%	44%	0%
COc1ccc(-c2c3c(=O)n(C)c(=O)n(C)c3c3nnc4ccccc4n23)cc1	96%	86%	0%
C=CCOc1cccc2c1CCN(CCN1CCC(NC(=O)c3ccc(-c4ccc(Cl)cc4)cc3)CC1)C2	93%	22%	35%
N#Cc1cccc(C(=O)N2CCOC(CCN3CCC(c4ccccc4)CC3)(c3ccc(Cl)c(Cl)c3)C2)c1 (stereo unspecified)	87%	49%	51%
CS(=O)(=O)c1ccc(-c2cnc(N)c(-c3cccc(O)c3)c2)cc1	98%	97%	48%

Structure (SMILES)	Inhibition (Plasmodium falciparum [1])	Inhibition (Plasmodium falciparum [2])	Inhibition (HepG2)
C=CCc1cc(Cc2cnc(N)nc2N)c2ccc(C)nc2c1O	84%	3%	51%
NCCCNc1nc(Nc2ccc(C(F)(F)F)cc2F)c2c(=O)[nH]ccc2n1.O=C(O)C(F)(F)F	95%	15%	23%
O=S(=O)(Nc1ccc(CCN2CCC(N3CCCCC3)CC2)cc1)c1ccccc1C(F)(F)F	95%	8%	9%
COc1cc2ccccc2c(OC)c1CCNCCCCNCCc1c(OC)cc2ccccc2c1OC.CS(=O)(=O)O	99%	30%	100%
Cc1cc(N(C)C)nc(Nc2ccc(NC(=O)c3ccc(Br)o3)cc2)n1	100%	57%	1%
O=C(/C=C/c1ccc(Cl)c(Cl)c1)NCCCCCN1CCC(NC(=O)Nc2cc(Cl)ccc2Cl)CC1	99%	31%	99%
CCCN1CCN(Cc2ccc(C(=O)Nc3ccc(Cl)cc3)cc2)CC1.O=C(O)C(F)(F)F	94%	14%	48%
NCc1cccc(-c2ccc(CNC3CCN(Cc4ccccc4)CC3)cc2)c1.O=C(O)C(F)(F)F	95%	3%	2%
COc1cccc(-c2cnc(N)c(-c3nc4ccc(F)cc4[nH]3)c2)c1.Cl	97%	43%	47%
COc1cc(-n2cnc3cc(-c4ccc([N+](=O)[O-])cc4)sc3c2=O)ccc1OCCN1CCCC1.O=C(O)C(F)(F)F	97%	79%	44%
Cc1cccc2nc(-c3ccc(-c4cccc(CN5CCCC(N)C5)c4)s3)[nH]c12.O=C(O)C(F)(F)F (stereo unspecified)	100%	94%	17%
COC(=O)c1ccc2c(-c3nc4ccc(OC)cc4[nH]3)c[nH]c2c1	95%	31%	0%
CC(C)Cn1c(N)cc(=O)n(C)c1=O	100%	0%	3%
O=C(NC1CCN(Cc2ccccc2)CC1)c1cccc(-c2nc3ccc(Cl)cc3[nH]2)c1	98%	0%	6%
COc1cccc(C(=O)NCCOc2ccccc2)c1Oc1ccccc1	98%	98%	14%
O=S(=O)(c1ccccc1OC(F)(F)F)C1CC2CCC(C1)N2S(=O)(=O)c1cccc(C(F)(F)F)c1 (stereo unspecified)	99%	99%	5%
O=C(Nc1ccc(Br)cc1)N(CCN1CCOCC1)CC(O)COCc1ccc(Cl)c(Cl)c1.O=C(O)C(F)(F)F (stereo unspecified)	94%	52%	16%
COc1ccccc1-n1ccnc1SCC(=O)Nc1cccc(C(F)(F)F)c1	95%	96%	1%
COc1ccc(C(=O)NCc2ccc(N)nc2C)cc1Nc1ncc(-c2cccc(N(C)C)c2)cn1	89%	68%	9%
Cc1ccc(N2C(=O)C3C(C2=O)C2(c4ccccc4)C(=O)C3(c3ccccc3)C(c3ccccc3)=C2c2ccccc2)cc1 (stereo unspecified)	92%	96%	17%
